# Compounds with a hit are over-represented: about 10% of the library has one in this group of screens.
# Mm-Cpn inhibitor – M. maripaludis TRiC chaperonin inhibition. 0.031% of 330,000 active. Potency, µM (top dose mostly 76.9 µM), without a hit: at the top dose activity, negative = inhibition, usual class: inhibitors. AID 504842. purified Mm-Cpn ATPase, ADP Transcreener TR-FRET; also: potency is read from the fitted curve at half-maximal effect; nearly all actives have a fitted effect of over 80% in size
#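 25 nM Mm-CPN + cpd, 10 min 37°C; + 10 uM ATP, 30 min 37°C; buffer 30 mM Tris pH 7.4, 100 mM KCl, 5 mM MgCl2, 1 mM DTT; Transcreener ADP HTRF detection 30 min RT.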
# CCT modulator – cytosolic chaperonin activity modulation; AID 651819; purified chaperonin ATPase assay, HTRF ADP detection, 30 min; 0.3% of 360,000 active; activity change, % (concentration not given with the values), hits read low; in the data active = activity change below about -30%
#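 First, chaperonin was dispensed at 40 nM or 20 nM final depending on batch activity. Next, compounds were pinned at 76 uM and ATP added at 10 uM. After 30 min at 37 °C, ADP detection reagents ran 30 min at ambient temperature.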
# PLK1 PBD inh – inhibitors of human PLK1 polo-box domain binding | AID 720504 | Potency, µM, for the others: max response, negative = inhibition, usual class: inhibitors | 2.8% of 360,000 active | Plk1 PBD binding of FITC phosphopeptide, fluorescence polarization | P53350; also: potency is read from the fitted curve at half-maximal effect; series mostly up to about 57 µM; nearly all actives have a fitted effect of over 65% in size
# G9a inh – inhibitors of human histone lysine methyltransferase G9a | G9a H3K9 monomethylation, AlphaScreen, 2 h | Potency, µM (highest dose often 102 µM), without a hit: top-dose activity, negative = inhibition, usual class: inhibitors | 8.8% of 350,000 active; also: potency is read from the fitted curve at half-maximal effect; nearly all actives have a fitted effect of over 75% in size
# Target sequence (Q96KQ7 913-1193 limits assumed): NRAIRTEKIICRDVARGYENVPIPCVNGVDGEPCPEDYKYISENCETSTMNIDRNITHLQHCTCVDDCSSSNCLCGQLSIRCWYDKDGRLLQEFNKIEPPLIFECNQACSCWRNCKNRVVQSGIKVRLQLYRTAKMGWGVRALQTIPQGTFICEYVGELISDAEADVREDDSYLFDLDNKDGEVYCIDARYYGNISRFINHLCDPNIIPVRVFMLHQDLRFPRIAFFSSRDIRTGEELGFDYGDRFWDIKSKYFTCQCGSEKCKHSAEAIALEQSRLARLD
#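 G9a (20 nM) was preincubated 15 min with compound, then reacted 2 h at room temperature with 500 nM biotin-H3K9 peptide and 20 µM SAM. Monomethyl-H3K9 detected by AlphaScreen using anti-H3K9me1 antibody.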
# VDR inhibitor – inhibitors of human vitamin D receptor; VDR-SRC2-3 peptide fluorescence polarization, 2 h; P11473; Potency, µM, inactives show max response, negative = inhibition, usual class: inhibitors; 0.93% of 400,000 active; also: potency is read from the fitted curve at half-maximal effect
#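 Compounds are added to VDR with labelled SRC2-3 coactivator peptide and held 2 h at room temperature. Inhibition of the VDR–peptide interaction is then read as a change in fluorescence polarization.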
# Sfp PPTase inh – inhibitors of Bacillus subtilis Sfp phosphopantetheinyl transferase; Q9F4F7; Biochemical Sfp PPTase activity, qHTS; Potency, µM, inactives show largest response in the series, negative = inhibition, most hits filed as inhibitors; 3.5% of 310,000 active; AID 1490;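 also: the enzyme is Sfp with the accession as filed and its product quenches rhodamine fluorescence; potency is read from the fitted curve at half-maximal effect; 0% = enzyme reaction without inhibitor and -100% = no enzyme wells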
#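 Reaction rates are the 30-min fluorescence difference (ex 525, em 598 nm) in wells containing 15 nM Sfp, 5 uM rhodamine-CoA and 12.5 uM BHQ-2-YbbR at pH 7.6 with 10 mM MgCl2.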
# An asterisk follows results filed as active; ? = inconclusive; / = no result given; [ ] = dose if it differs, or a comment. Unless noted, calls follow the shape of the dose curve; as a rule, active = well fitted curve in the direction sought with a large enough effect; inconclusive = small, poorly fitted or top-dose-only effect, or another doubt; inactive = no such curve, though single readings can be large; an effect the other way counts as inactive or inconclusive. Unless noted, % is scaled to controls: 0 for no effect and ±100 for the full control effect.
SMILES,Mm-Cpn inhibitor,CCT modulator,PLK1 PBD inh,G9a inh,VDR inhibitor,Sfp PPTase inh
O=C(CN1CCN(S(=O)(=O)c2cc(Cl)ccc2Cl)CC1)Nc1ccc2c(c1)OCCO2,-2%,3,-7%,20µM*,12%,8%
CCN1CCN(c2cc(C)c3cc(NC(=O)CCC(=O)N4CCN(c5ccccc5OC)CC4)ccc3n2)CC1,-1%,1,-7%,-73%,-1%,1%
CNc1nc(OCC(F)(F)F)nc(N2CCOCC2)n1,/,0,6.7µM*,19%[59 µM],-17%,-1%
COc1ccc(C=NNc2nc3ccccc3s2)cc1,/,-2,-17%,/,-19%,/
COc1ccc(C)cc1NC(=O)c1cn(C)c(=O)c2cc(OC)c(OC)cc12,/,/,/,1%[59 µM],5%,/
COc1cccc(-c2cncnc2NCc2cccs2)c1,/,/,/,8%[0.501 µM],-17%,4%
O=C(c1ccco1)N1CCN(C(=O)c2cc3c(s2)-c2ccccc2OC3)CC1,?,0,-21%,45µM*,-29%,50µM*
Cc1ccc(C)c(NC(=S)NNc2ccc(F)cc2F)c1,0%,-1,?,45µM*,10µM*,-17%
O=C(c1ccc(Cl)cc1Cl)N1CCC(c2nc3c(nnn3Cc3ccco3)c(=O)[nH]2)CC1,0%,2,-15%,45µM*,9%,-22%
Cc1cc(NC(=O)Nc2ccccc2)n(C(C)(C)C)n1,2%,-3,-9%,5%,-7%,4%
Cc1cccc(OC(C)C(=O)N2CCC(c3nc4ccccc4o3)CC2)c1C (configuration not stated),/,/,/,-4%[59 µM],-5%,/
CCN1/C(=C/C=C2/SC(=Nc3cccc4ncccc34)N(C)C2=O)Sc2ccccc21,/,1,23%,/,-8%,/
CCOc1ccccc1NCc1cc(=O)oc2cc(C)ccc12,0%,-3,-11%,45µM*,10%,5%
CCOC(=O)c1ccc2c(c1)nc(SCC(=O)c1cc3ccccc3o1)n2CC,-9%,1,7%,79µM*,24%,4%
Cc1cc(=O)oc2cc(NC(=O)C(C)Oc3ccc(F)cc3)ccc12 (configuration not stated),0%,-6,-7%,45µM*,-4%,/
CCOC(=O)c1c(C)[nH]c(CCC(=O)Nc2ccccc2C(=O)OC)c1C,/,/,/,-42%[59 µM],20%,/
N#CCCN(C(=S)Nc1ccc(S(=O)(=O)N2CCOCC2)cc1)c1ccccc1F,2%,-1,-28%,45µM*,7%,/
COc1ccc(/C=N/n2cnc3c([nH]c4ccccc43)c2=O)cc1CO,0%,-1,11µM*,-31%,?,8%
CC(C)OC(=O)c1cccc(NC(=O)Cn2nnc3sc4c(c3c2=O)CCCC4)c1,/,/,/,?,-9%,/
CN(Cc1cn(-c2ccccc2)nc1-c1cc2ccccc2o1)C(=O)CCC(=O)O,0%,1,4.2µM*,-1%,79µM*,16%
Cc1c(C)n(C)c2ccc(C(=O)NCCCN3CCN(c4ccccc4F)CC3)cc12,-4%,1,0%,45µM*,7%,-11%
CC(=O)Nc1cccc(-c2csc(NCc3ccccc3)n2)c1,-28%,-1,-10%,11µM*,-10%,40µM*
Cc1cc(Cl)ccc1OCC(=O)N(Cc1ccco1)Cc1ccccc1F,/,/,/,67%[59 µM],-7%,/
Cc1ccc(CN(C)C(=O)c2cc(COc3ccc(F)cc3Cl)on2)o1,-5%,1,15µM*,/,?,35µM*
COc1ccc2nc(C)c(C(=O)OCCN(C)C)cc2c1,0%,/,/,50µM*,/,0%
SMILES,Mm-Cpn inhibitor,CCT modulator,PLK1 PBD inh,G9a inh,VDR inhibitor,Sfp PPTase inh
CC1CCN(CCCNC(=O)c2cc3sccc3n2C)CC1,2%,1,-2%,?,-6%,-20%
COc1cc(C2C(C#N)=C(N)Oc3c2oc(CO)cc3=O)cc(OC)c1OC (configuration not stated),1%,-1,-9%,?,-8%,-7%
Cc1cc(Br)cc2c(C(=O)OCC(=O)c3ccccc3)cc(-c3ccccc3)nc12,/,/,/,13%[59 µM],6%,/
CCN1CCN(c2ccc(S(=O)(=O)N3CCCCC3)cc2NC(=O)/C=C/c2ccc([N+](=O)[O-])cc2)CC1,0%,-2,-12%,18µM*,-8%,/
CCC1=[N+](CC(=O)c2ccc(C)cc2)CCn2c(C)ccc21,-2%,-2,-10%,?,-4%,-8%
Cc1ccc(C)c(NC(=S)c2nc3ccccc3s2)c1,-2%,3,8.4µM*,?,9%,?
COc1ccc2c(c1)CCC1C2CC[C@@]2(C)C(O)CCC12 (some centres not stated),/,/,/,/,4%,5%
Cc1cccc(N2CCN(c3cc(C)nc4c(-c5ccc(Cl)cc5)c(C)nn34)CC2C)c1 (configuration not stated),/,/,/,-6%[59 µM],0%,/
CC(C)C[C@@H]1NC(=O)[C@H](C(C)C)NC(=O)c2cc([N+](=O)[O-])cc(I)c2NCC[C@@H](C(N)=O)NC1=O,-2%,-2,-6%,13µM*,-10%,0%
C/C(=N\Nc1nc2ccccc2[nH]1)c1ccccn1,0%,/,/,6%,/,18%
O=C(CSc1nnc(-c2cccs2)n1CC1CCCO1)c1cc2ccccc2o1 (configuration not stated),?,-2,-18%,45µM*,?,5%
Cc1c(C)n(C)c2ccc(C(=O)NCCCN3CCCCC3)cc12,0%,1,-8%,?,-2%,5%
CCCCC#Cc1ccccc1CC(=O)Nc1ccccc1,-1%,-2,5%,7.9µM*,-21%,13%
COCc1cc(C)nc2sc3c(c12)NC(c1ccc(O)cc1)N(c1ccc(C)cc1)C3=O (configuration not stated),/,/,/,36%[59 µM],3%,/
CCOC(=O)c1c(C)[nH]c(C)c1S(=O)(=O)N1CCC(C(=O)NCc2ccc(OC)cc2)CC1,/,/,/,-2%[59 µM],0%,/
CSc1nc(C)cc(Nc2cccc(C(=O)O)c2)n1,/,/,/,?,6%,/
COCCCNC(=O)Cn1cc(C(C)=O)c2ccccc21,0%,1,-5%,-4%,0%,15%
CCC(=O)Nc1c(C(=O)N2CCN(c3ccccn3)CC2)cnn1-c1ccc(Cl)cc1,1%,-57*,-2%,-12%[59 µM],5%,24%
CCOCCCn1c(=NC(=O)c2cccs2)c(C#N)cc2c(=O)n3cccc(C)c3nc21,-1%,-1,-13%,71µM*,-22%,-9%
Nc1ccccc1C(=O)C[C@H](N)C(=O)O,/,-5,-9%,2%[59 µM],-1%,71µM*
